This is part of a sample that, as a whole, favours compounds with a hit. Of some 79,000 tested, about 15% had one in any assay. Values without a mark were called inactive. Calls of active or inactive are those of the source. No stated cut-off is given here; in the data, active means growth inhibition above about 70%; inactive means the rest.

From PubChem BioAssay (NCI) come the findings set out here.

Assay [1] can be described thus: NCI Yeast Anticancer Drug Screen. Data for the rad50 strain (AID 155).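 Further: 0% = growth of vehicle-only cultures of the same strain.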 The note with it: S. cerevisiae rad50 strain growth inhibition, hits give high values. A digest of the protocol:
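A DNA repair-deficient yeast mutant serves as the test organism; compound-induced growth inhibition is calculated against vehicle-treated cells.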

Assay [2] is described as follows: NCI Yeast Anticancer Drug Screen. Data for the mec2-1 strain (AID 157). As to conditions: S. cerevisiae mec2-1 strain, hits give high values. A digest of the protocol:
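Yeast mec2-1 mutant treated with compound. Readout: growth inhibition vs vehicle controls.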

The nature of assay [3]: NCI Yeast Anticancer Drug Screen. Data for the sgs1 mgt1 strain (AID 161).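 Further: 0% = growth of cultures given vehicle only.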 The note with it: S. cerevisiae sgs1 mgt1 strain, hits give high values. In outline: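 Mutant yeast exposed to compound; growth scored against vehicle-only wells.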
The nature of assay [4]: NCI Yeast Anticancer Drug Screen. Data for the cln2 rad14 strain (AID 165).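 Further: 0% = growth equal to vehicle treated cultures.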 As to conditions: S. cerevisiae cln2 rad14 strain, hits give high values. A digest of the protocol:
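cln2 rad14 yeast strain; compound exposure; growth inhibition read vs vehicle controls.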

A short description of assay [5]: NCI Yeast Anticancer Drug Screen. Data for the bub3 strain (AID 167). As to conditions: S. cerevisiae bub3 mutant strain, hits give high values. In outline: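 Inhibition values come from growth of compound-treated mutant yeast normalised to vehicle-treated controls.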
The nature of assay [6]: NCI Yeast Anticancer Drug Screen. Data for the mlh1 rad18 strain (AID 175). The note with it: S. cerevisiae mlh1 rad18 strain growth inhibition, hits give high values. A digest of the protocol: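 Yeast w/ defined DNA-repair lesions; compound exposure; growth vs vehicle controls → % inhibition.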
[7] abbreviates: at 5.0 µM (retest, dose inferred, filed as 0.5).
[8] abbreviates: at 50.0 µM (retest, dose inferred, filed as 5.0).

In the case of `NC(=O)c1ccccc1C(=O)O`, the growth inhibition in assay [1] (setting [7]) was -6%; in assay [1] (setting [8]) it was 7%; in assay [1] (at 50.0 µM) it was 12.9%; in assay [2] (setting [7]) it was -5%; in assay [2] (setting [8]), -2%; in assay [2] (at 50.0 µM) it was 1.85%. For the same compound, the growth inhibition in assay [3] (setting [7]) is 0%; in assay [3] (setting [8]) it was 2%; in assay [3] (at 50.0 µM) it was -36.1%; in assay [4] (setting [7]) it was 2%; in assay [4] (setting [8]) it was 1%; in assay [4] (at 50.0 µM) it was 36.9%. The growth inhibition is 2% in assay [5] (setting [7]); 9% in assay [5] (setting [8]); 0.6% in assay [5] (at 50.0 µM); -5% in assay [6] (setting [7]); 5% in assay [6] (setting [8]); 5.9% in assay [6] (at 50.0 µM).

For the compound `Cc1ccccc1NC(=O)c1cc2cc(N=Nc3ccccc3C(=O)O)ccc2oc1=O`, the growth inhibition in assay [1] (setting [7]) is 7%; in assay [1] (setting [8]) it was 81% (active); in assay [1] (at 50.0 µM), 91.4% (active); in assay [2] (setting [7]), -10%; in assay [2] (setting [8]), 65%; in assay [2] (at 50.0 µM), 83.5% (active). Besides, the growth inhibition in assay [3] (setting [7]) was 15%; in assay [3] (setting [8]), 90% (active); in assay [3] (at 50.0 µM), 96.5% (active); in assay [4] (setting [7]), 9%; in assay [4] (setting [8]), 46%; in assay [4] (at 50.0 µM), 90.3% (active). Moreover, the growth inhibition in assay [5] (setting [7]) is 7%; in assay [5] (setting [8]), 78% (active); in assay [5] (at 50.0 µM), 82.7% (active); in assay [6] (setting [7]) it was 8%; in assay [6] (setting [8]), 49%; in assay [6] (at 50.0 µM), 96.5% (active).

With `O=C(/C=C/c1ccccc1)CCN1CCC2CCC(C2)C1` (stereo not given), the growth inhibition is 2% in assay [1] (setting [7]); 55% in assay [1] (setting [8]); 62.9% in assay [1] (at 50.0 µM); 9% in assay [2] (setting [7]); 82% (active) in assay [2] (setting [8]); 93% (active) in assay [2] (at 50.0 µM). Also, the growth inhibition in assay [3] (setting [7]) is 15%; in assay [3] (setting [8]), 54%; in assay [3] (at 50.0 µM), 76.1% (active); in assay [4] (setting [7]) it was 11%; in assay [4] (setting [8]) it was 58%; in assay [4] (at 50.0 µM), 27.6%. For the same compound, the growth inhibition is 3% in assay [5] (setting [7]); 79% (active) in assay [5] (setting [8]); 46.9% in assay [5] (at 50.0 µM); 8% in assay [6] (setting [7]); 81% (active) in assay [6] (setting [8]); 79.5% (active) in assay [6] (at 50.0 µM).

For `C[N+]1=C(/C=C\c2ccc(O)c3ccccc23)C(C)(C)c2ccccc21`, the growth inhibition in assay [1] (setting [7]) was -2%; in assay [1] (setting [8]), 82% (active); in assay [1] (at 50.0 µM), 40.5%; in assay [2] (setting [7]), 3%; in assay [2] (setting [8]), 89% (active); in assay [2] (at 50.0 µM), 50.2%. Moreover, the growth inhibition was -2% in assay [3] (setting [7]); 92% (active) in assay [3] (setting [8]); 36% in assay [3] (at 50.0 µM); -4% in assay [4] (setting [7]); 83% (active) in assay [4] (setting [8]); 54.9% in assay [4] (at 50.0 µM). For the same compound, the growth inhibition is 15% in assay [5] (setting [7]); 82% (active) in assay [5] (setting [8]); 38.5% in assay [5] (at 50.0 µM); 28% in assay [6] (setting [7]); 82% (active) in assay [6] (setting [8]); 43.7% in assay [6] (at 50.0 µM).

As to `CCCCCCC(=O)Nc1ccc(OC(=O)CCCCCC)c(=O)cc1`, the growth inhibition in assay [1] (setting [7]) is 8%; in assay [1] (setting [8]), 99% (active); in assay [1] (at 50.0 µM), 98.8% (active); in assay [2] (setting [7]), 36%; in assay [2] (setting [8]) it was 100% (active); in assay [2] (at 50.0 µM), 99.2% (active). In addition, the growth inhibition is 33% in assay [3] (setting [7]); 99% (active) in assay [3] (setting [8]); 99.3% (active) in assay [3] (at 50.0 µM); -14% in assay [4] (setting [7]); 99% (active) in assay [4] (setting [8]); 98% (active) in assay [4] (at 50.0 µM). Also, the growth inhibition in assay [5] (setting [7]) is 15%; in assay [5] (setting [8]), 99% (active); in assay [5] (at 50.0 µM), 99.2% (active); in assay [6] (setting [7]) it was 26%; in assay [6] (setting [8]), 99% (active); in assay [6] (at 50.0 µM), 98.5% (active).

As for `O=C(CBr)c1cc(-c2ccc(Cl)cc2)nc2ccccc12`, the growth inhibition was 86% (active) in assay [1] (setting [7]); 98% (active) in assay [1] (setting [8]); 98.9% (active) in assay [1] (at 50.0 µM); 95% (active) in assay [2] (setting [7]); 99% (active) in assay [2] (setting [8]); 99% (active) in assay [2] (at 50.0 µM). The growth inhibition in assay [3] (setting [7]) was 100% (active); in assay [3] (setting [8]), 99% (active); in assay [3] (at 50.0 µM), 99% (active); in assay [4] (setting [7]) it was 35%; in assay [4] (setting [8]), 98% (active); in assay [4] (at 50.0 µM), 98% (active). Also, the growth inhibition in assay [5] (setting [7]) is 95% (active); in assay [5] (setting [8]), 99% (active); in assay [5] (at 50.0 µM) it was 98.7% (active); in assay [6] (setting [7]) it was 97% (active); in assay [6] (setting [8]), 98% (active); in assay [6] (at 50.0 µM), 98.8% (active).

On to `O=C(N/C(=C\c1cc(Cl)ccc1Cl)c1nc2ccc(Cl)cc2[nH]1)c1ccccc1`, for which the growth inhibition in assay [1] (setting [7]) is 29%; in assay [1] (setting [8]), 87% (active); in assay [1] (at 50.0 µM) it was 93.2% (active); in assay [2] (setting [7]), 17%; in assay [2] (setting [8]), 82% (active); in assay [2] (at 50.0 µM) it was 96.5% (active). Also, the growth inhibition in assay [3] (setting [7]) was 28%; in assay [3] (setting [8]) it was 81% (active); in assay [3] (at 50.0 µM), 93.8% (active); in assay [4] (setting [7]) it was 39%; in assay [4] (setting [8]) it was 84% (active); in assay [4] (at 50.0 µM) it was 91.9% (active). Further, the growth inhibition in assay [5] (setting [7]) was 31%; in assay [5] (setting [8]), 87% (active); in assay [5] (at 50.0 µM), 94.7% (active); in assay [6] (setting [7]) it was 14%; in assay [6] (setting [8]), 81% (active); in assay [6] (at 50.0 µM), 96.5% (active).

Consider `O=C(CNS(=O)(=O)Cc1ccccc1)NCC(=O)NNc1ccccc1`, for which the growth inhibition in assay [1] (setting [7]) was 12%; in assay [1] (setting [8]) it was 55%; in assay [1] (at 50.0 µM) it was 59.5%; in assay [2] (setting [7]), 1%; in assay [2] (setting [8]), 29%; in assay [2] (at 50.0 µM) it was 29.4%. The growth inhibition was -5% in assay [3] (setting [7]); 63% in assay [3] (setting [8]); 58.2% in assay [3] (at 50.0 µM); 12% in assay [4] (setting [7]); 40% in assay [4] (setting [8]); 44.4% in assay [4] (at 50.0 µM). The growth inhibition in assay [5] (setting [7]) was 1%; in assay [5] (setting [8]) it was 53%; in assay [5] (at 50.0 µM) it was 20.1%; in assay [6] (setting [7]), 31%; in assay [6] (setting [8]), 76% (active); in assay [6] (at 50.0 µM) it was 81.7% (active).

`O=C(O)c1ccccc1NC(c1ccccc1)c1ccc2cccnc2c1O` (stereo not given): the growth inhibition in assay [1] (setting [7]) was -15%; in assay [1] (setting [8]), 94% (active); in assay [1] (at 50.0 µM) it was 96.8% (active); in assay [2] (setting [7]), -3%; in assay [2] (setting [8]) it was 91% (active); in assay [2] (at 50.0 µM), 93% (active). The growth inhibition in assay [3] (setting [7]) is 0%; in assay [3] (setting [8]), 87% (active); in assay [3] (at 50.0 µM), 96.8% (active); in assay [4] (setting [7]), -39%; in assay [4] (setting [8]) it was 88% (active); in assay [4] (at 50.0 µM) it was 93.3% (active). Besides, the growth inhibition in assay [5] (setting [7]) is -17%; in assay [5] (setting [8]), 95% (active); in assay [5] (at 50.0 µM) it was 93.7% (active); in assay [6] (setting [7]) it was -14%; in assay [6] (setting [8]), 96% (active); in assay [6] (at 50.0 µM), 93.5% (active).

In the case of `O=[N+]([O-])c1cc(Cc2cc([N+](=O)[O-])c3cccnc3c2O)c(O)c2ncccc12`, the growth inhibition was 96% (active) in assay [1] (setting [7]); 98% (active) in assay [1] (setting [8]); 98.3% (active) in assay [1] (at 50.0 µM); 89% (active) in assay [2] (setting [7]); 98% (active) in assay [2] (setting [8]); 97.2% (active) in assay [2] (at 50.0 µM). Also, the growth inhibition in assay [3] (setting [7]) was 85% (active); in assay [3] (setting [8]), 98% (active); in assay [3] (at 50.0 µM), 98.4% (active); in assay [4] (setting [7]), 65%; in assay [4] (setting [8]), 97% (active); in assay [4] (at 50.0 µM), 93.5% (active). Moreover, the growth inhibition is 73% (active) in assay [5] (setting [7]); 98% (active) in assay [5] (setting [8]); 97.4% (active) in assay [5] (at 50.0 µM); 90% (active) in assay [6] (setting [7]); 97% (active) in assay [6] (setting [8]); 97.8% (active) in assay [6] (at 50.0 µM).
